Screens as filed in PubChem.
Rows were chosen to be rich in hits. Some 4.7% of all compounds tested hit in one or more screens of this group.
D1 ag – human D1 receptor agonism; P21728; HEK293 T-REx D1 cells, calcium flux, agonist mode; activation, % at 2 µM; 360,000 tested, 1% active
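Tetracycline-induced HEK293 TREx D1 cells, force-coupled to calcium signalling, were dye-loaded with a no-wash calcium kit. Compound was pin-added after a 10 s baseline. Fluorescence was read kinetically at 1 cycle/s for 180 s, with calcium rises flagged as agonism.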
D1 potentiator – enhances dopamine response at the human D1 receptor; potentiation, % at 10 µM; HEK293 TREx D1 cells, calcium flux, dopamine EC20 potentiation; P21728; 360,000 tested, 0.036% active; in the data active = potentiation above about 30%
TRHR ag – TRH receptor (human) agonism; activation, % at 2 µM; P34981; AID 493084; TRHR cells, calcium flux fluo-8, FDSS agonist mode; 360,000 tested, 0.18% active
Target sequence (P34981 whole entry, looked up): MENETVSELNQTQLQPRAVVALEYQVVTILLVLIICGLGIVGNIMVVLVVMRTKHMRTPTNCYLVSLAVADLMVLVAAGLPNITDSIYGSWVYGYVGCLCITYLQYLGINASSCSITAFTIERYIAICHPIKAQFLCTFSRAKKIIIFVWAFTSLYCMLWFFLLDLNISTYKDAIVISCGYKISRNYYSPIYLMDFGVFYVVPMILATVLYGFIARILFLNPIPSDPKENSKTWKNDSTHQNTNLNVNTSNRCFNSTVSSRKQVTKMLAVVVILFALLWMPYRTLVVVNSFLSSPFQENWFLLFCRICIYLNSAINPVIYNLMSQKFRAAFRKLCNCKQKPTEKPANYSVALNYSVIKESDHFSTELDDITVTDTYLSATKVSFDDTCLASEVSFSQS
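Read-out: compound-evoked intracellular calcium rise in TRHR cells, fluo-8 dye, kinetic FDSS fluorescence at 1 s/cycle following a 10-cycle baseline. Cells cultured overnight before dye loading (30 min–1.5 h, RT).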
TRHR enhancer – allosterically enhances the human TRH receptor; P34981; TRHR cells, fluo-8 calcium fluorescence, EC20 TRH enhancement; enhancement, % at 2 µM; 360,000 tested, 0.66% active; in the data active = enhancement above about 30%
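TRHR-expressing cells loaded with fluo-8 calcium dye were read kinetically (ex 480/em 530) during compound addition, then stimulated with an EC20 of TRH (10 nM final). Enhancement of the Gq-mediated intracellular calcium response was scored.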
D1 antag – blocks dopamine activation of the human D1 receptor; P21728; HEK293 TREx D1 cells, calcium flux, dopamine EC80; hits give low values; activity change, negative = inhibition, % at 10 µM; 360,000 tested, 3.2% active; in the data active = activity change below about -30%
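Using tetracycline-induced force-coupled D1 Hek293 cells and a calcium dye, signals were followed for 180 s after compound, then for 180 s after EC80 dopamine, to detect inhibitors.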
Hits are given with their value; – = inactive; · = no result shown. Rule as the data show it, unless noted: active = activation above about 30%; inactive = the rest.

SMILES	D1 ag	D1 potentiator	TRHR ag	TRHR enhancer	D1 antag
CCOC(=O)COc1ccc(C)cc1C(=O)c1ccn2nc(-c3ccc(Cl)cc3)cc2n1	–	–	–	–	–
Fc1cccc(NC(=S)NCCc2ccccc2)c1	–	–	–	–	-38.5
Cc1nn(Cc2ccccc2)c(C)c1CCC(=O)O	–	–	–	–	-83
Cc1cccc(NC(=O)c2ccc(N(Cc3ccccc3)S(C)(=O)=O)cc2)c1	–	–	–	–	–
Cc1ccc(C)c(NC(=O)CN(C)C(=O)c2ccc(-c3cccc(C(F)(F)F)c3)o2)c1	–	–	–	37.4	–
Cc1coc2c(C)c3oc(=O)c(CC(=O)NCc4ccccc4)c(C)c3cc12	–	–	–	–	–
COC(=O)c1ccc(C)c(NC(=O)CCSc2ccc(C)cc2)c1	–	–	–	34.1	–
CCn1cnc2c(Nc3ccc(CCC(=O)N=C(N)N)cc3)nc(C#N)nc21	–	–	–	–	–
O=C(c1ccccc1)c1c[nH]c(C(=O)NNc2cccc(Cl)n2)c1	–	–	–	–	–
COc1ccc(Cl)cc1NC(=O)Cn1cc2c(n1)CCC(C)C2 (stereo unspecified)	–	–	–	–	–
Cc1[nH]n(-c2cccc3ccccc23)c(=O)c1/C=N/NC(=O)c1cccc([N+](=O)[O-])c1	–	–	–	–	–
CC1CCN(CCNC(=O)c2ccc3c(=O)n(Cc4ccc(Cl)cc4)c(=S)[nH]c3c2)CC1	88	–	–	–	-51
CCOC(=O)Cc1csc(NC(=O)Nc2ccc(OC(F)(F)F)cc2)n1	–	–	–	–	-36
COc1ccc(OC)c(NC(=O)c2nnn(Cc3ccc(Br)cc3F)c2N)c1	–	–	–	–	–
COC(=O)c1ccccc1NC(=O)c1nc(-c2ccc(Cl)cc2)n2c1CCCCC2	–	–	–	34.8	–
CC(=O)Nc1ccc(S(=O)(=O)N2CCC3(CC2)CC(=O)c2ccccc2O3)cc1	–	–	–	–	–
Oc1ccc(/C=N/Nc2nn3cnnc3c3ccccc23)cc1	–	–	–	–	-51
Cc1cc(C)cc(NC(=O)C2CCN(c3nc4ccccc4nc3C(F)(F)F)CC2)c1	–	–	–	–	–
Cc1ccc(C(C)C)c(OCCCn2c(=O)oc3ccccc32)c1	33	–	–	–	–
COc1ccc(C2N(c3ccc(Cl)cc3)C(=O)C3CCCN32)cc1 (stereo unspecified)	–	–	–	–	-38
C[C@H](NC(=O)c1nc[nH]c1C(=O)N1CCN(c2ccccc2)CC1)c1ccccc1	–	–	–	–	–
CCNCc1cc(OCC)c(OCC(=O)NCCc2ccccc2)cc1Cl	33	–	–	–	-40
Cc1ccc2c(c1)C1CN(C)CCC1N2S(=O)(=O)c1ccc(C(C)C)cc1 (stereo unspecified)	–	–	–	–	-31.1
CCc1cccc(C)c1NC(=O)C1=C(C(=O)O)CCCC1	–	–	–	–	-82
Cc1ccc(S(=O)(=O)c2nnn3c2nc(NCc2cccs2)c2sccc23)cc1	–	–	–	–	–
SMILES	D1 ag	D1 potentiator	TRHR ag	TRHR enhancer	D1 antag
Cc1ccc(-n2ncc3c(N4CCN(C)CC4)ncnc32)cc1	–	–	–	–	-30
CC(C)CC(=O)Nc1c(C(=O)N2CCN(c3ccccc3)CC2)oc2ccccc12	–	–	–	–	–
Cc1cccc(CN2C(=O)N(c3ccc(C(C)C)cc3)S(=O)(=O)c3ccccc32)c1	–	–	–	–	–
COc1ccc(C(=O)NCc2c(C)oc(C)c2C(=O)O)cc1	–	–	–	39	–
CCc1ccc(/C=C2\Oc3c(ccc(O)c3CN3CCN(CCO)CC3)C2=O)cc1	64	–	–	–	–
Cc1cccc(C(=O)NC(=S)NNC(=O)c2ccccc2Cl)c1	301	–	35	–	-35
CCOc1ccc(Nc2oc(-c3ccc(Cl)cc3)nc2C#N)cc1	–	–	–	–	–
CC(=O)Nc1ccc(S(=O)(=O)NCCS(=O)(=O)N2CCN(c3ccccc3F)CC2)cc1	–	–	–	–	–
O=C(O)CCc1nc2ccccc2n(CCc2ccccc2)c1=O	–	–	–	–	–
CN(CC1CCN(CCc2cccc(C(F)(F)F)c2)CC1)C(=O)c1ccc(F)cc1F	–	–	–	–	–
O=C(Nc1cc(C(F)(F)F)ccc1Cl)c1cnn(-c2ccccc2)c1-n1cccc1	–	–	–	–	–
CCOC(=O)C(C)On1c(-c2ccccc2)nc2ccc([N+](=O)[O-])cc21 (stereo unspecified)	–	–	–	–	–
Cc1ccc(-n2c(=O)c3ccc(C(=O)NCc4ccco4)cc3n(Cc3ccccc3Cl)c2=O)cc1	–	–	–	–	–
COc1ccc2c(c1)c1ncn(Cc3ccc(F)cc3)c(=O)c1n2C	–	–	–	–	–
Fc1ccc(-n2cc(CNCCc3ccncc3)c(-c3ccccc3Cl)n2)cc1	–	–	–	–	-31.8
Cc1ccc(C(=O)N2c3ccc(C)cc3C(C)(c3ccccc3)CC2(C)C)cc1 (stereo unspecified)	–	–	–	–	–
COc1cc(-c2n[nH]c(=S)n2/N=C/c2cccn2C)cc(OC)c1OC	77.9	–	–	–	-58.7
COc1ccc(CN2CCC(CO)(CCOc3ccccc3)CC2)c(OC)c1C	66	–	–	–	-31
CCOC(=O)Cn1c(=O)n(C2CCCCC2)c2nc(-c3ccc(C(C)C)cc3)nc(C(N)=O)c21	–	–	–	–	-51.3
O=C(CSc1nc2c([nH]c3ccccc32)c(=O)n1-c1ccccc1)N1CCCCCC1	–	–	–	–	–
CCN(CC)S(=O)(=O)c1cccc(-c2n[nH]c(=S)n2/N=C/c2ccc(OC(F)F)cc2)c1	–	–	–	–	-83
CCc1cc2c(=O)oc(-c3ccccc3F)nc2s1	–	–	–	37	–
CCOC(=O)c1cccc(NC(=O)/C=C/c2ccc([N+](=O)[O-])cc2)c1	–	–	–	–	-43.7
CCCC(CCC)=NNc1ccc(S(=O)(=O)Nc2ccccc2OC)cc1[N+](=O)[O-]	–	–	–	–	–
Cc1onc(-c2ccccc2Cl)c1C(=O)OCn1nnc2ccccc2c1=O	–	–	–	–	-50
SMILES	D1 ag	D1 potentiator	TRHR ag	TRHR enhancer	D1 antag
Cc1nc2c(-c3ccc(F)cc3)c(C)nn2c(C)c1CCC(=O)NCc1cccc(Cl)c1	–	–	–	–	-38.9
Cc1c(C(=O)NC(C)c2ccccc2)sc2ncnc(N(C)C3CCCCC3)c12 (stereo unspecified)	–	–	–	–	–
NC(=O)CSc1nc2ccc(NC(=O)COc3ccccc3Cl)cc2s1	–	–	–	–	–
O=C(NNC(=O)c1ccccc1Cl)c1csc(N2CCOCC2)n1	–	–	–	–	–
COc1ccc(CCNC(=O)CSc2ncc3c(n2)-c2cc(Cl)ccc2N(Cc2ccccc2)S3(=O)=O)cc1OC	–	–	–	–	–
COc1ccccc1N(C)S(=O)(=O)c1ccc(C(=O)NCC2CCCCC2)cc1	–	–	–	–	–
COc1cc(C(=O)Nc2cc3c(cc2C)n(C)c(=O)c(=O)n3C)cc(OC)c1OC	–	–	–	–	–
CC1c2cc3c(cc2CCN1C(=O)c1ccc(Br)cc1)OCCCO3 (stereo unspecified)	–	–	–	–	-47
CCOC(=O)c1c(S(=O)(=O)N2CCCC(C(=O)NCc3cccc(OC)c3)C2)c(C)n(C)c1C (stereo unspecified)	–	–	–	–	–
O=C(c1cc(-c2ccc(Cl)cc2)on1)N(Cc1ccc(F)cc1)Cc1ccco1	30.4	–	–	–	-39.0
CCOc1cccc(CN(CC)CC2CCCN(CCc3cccc(OC)c3)C2)c1O (stereo unspecified)	–	–	–	34	–
